The source of these data is PubChem BioAssay (NCI).

Some test systems named below: HCT-15 colon; HT29 colon; SNB-75 CNS; SNB-19 CNS; U251 CNS; PC-3 prostate; SK-MEL-5 melanoma; UACC-62 melanoma; LOX IMVI melanoma; SK-MEL-28 melanoma; SK-MEL-2 melanoma; EKVX NSCLC; SN12C renal; UO-31 renal; TK-10 renal; ACHN renal; CAKI-1 renal; A498 renal; CCRF-CEM leukemia; MOLT-4 leukemia.
Experiment in all cases: NCI-60 one-dose screen, 48 h (100 = growth as untreated, 0 = no growth, -100 = all killed)
Holding throughout (details): 10 µM unless noted

About 83,000 compounds went through this panel and 20% of them were active in at least one assay; those are over-represented in the sample as a whole.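 Cell lines were cultured in 96-well plates, exposed to a single compound concentration, and assessed for percent growth 48 hours later.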 Values without a mark were called inactive. Active and inactive are the calls of the source. How the source made its calls: active means growth percent below 10; inactive means the rest.

For the compound `COC(=O)c1ccc2c(c1)[n+](=O)c(C(C)=O)c(C(F)(F)F)n2[O-]`, the growth is -77.5% (active) in the test on HCT-15 colon; -56% (active) in the test on HT29 colon; -20.5% (active) with SNB-75 CNS; -6.44% (active) with SNB-19 CNS; -72.2% (active) in the test on U251 CNS; -58.1% (active) in the test with PC-3 prostate. The growth in the test on SK-MEL-5 melanoma is -100% (active); in the test on UACC-62 melanoma, -32.7% (active); in the test on LOX IMVI melanoma it was -95.3% (active); with SK-MEL-28 melanoma it was 27%; with SK-MEL-2 melanoma it was -31.9% (active); in the test on EKVX NSCLC, -46.3% (active). Moreover, the growth in the test on SN12C renal was -34% (active); in the test with UO-31 renal, -82% (active); in the test on TK-10 renal it was 25.9%; in the test on ACHN renal it was -99.3% (active); in the test with CAKI-1 renal, -78.5% (active); in the test on A498 renal, 6.79% (active).
Consider `OCc1cnccc1NCCCCOc1ccc(Oc2ccccc2)cc1`, for which the growth in the test with HCT-15 colon is 49.8%; in the test with HT29 colon, 24.6%; in the test on SNB-75 CNS, 71.6%; in the test on SNB-19 CNS, 74.6%; with U251 CNS it was 52.3%; with PC-3 prostate it was 56%. For the same compound, the growth in the test on SK-MEL-5 melanoma is 15.7%; in the test with UACC-62 melanoma, 61.5%; with LOX IMVI melanoma it was 45.9%; in the test with SK-MEL-28 melanoma it was 70.2%; in the test with SK-MEL-2 melanoma, 81.6%; in the test with EKVX NSCLC, 50.6%. Further, the growth in the test on SN12C renal is 70.7%; in the test on UO-31 renal, 49.8%; in the test on TK-10 renal, 66.1%; in the test on ACHN renal, 80.3%; in the test with CAKI-1 renal, 70.7%; with A498 renal, 76.9%. Moreover, the growth is 53.9% with CCRF-CEM leukemia and 45.1% in the test with MOLT-4 leukemia.
Take `CCCCCCCC(=O)OCC/C=C/C1OC1C1OC(=O)/C=C\C=C\C(=O)N(C(C)=O)C(=O)/C=C(/C)CCC2OC2C1OC(=O)NC(C)=O` (stereo unspecified): the growth in the test with HCT-15 colon was 84.1%; in the test on HT29 colon, 50.8%; in the test on SNB-75 CNS it was 79.3%; in the test with SNB-19 CNS it was 179%; in the test with U251 CNS, 69.8%; in the test with PC-3 prostate, 84.5%. The growth with SK-MEL-5 melanoma is 67.5%; in the test with UACC-62 melanoma it was 68%; in the test with LOX IMVI melanoma it was 54%; with SK-MEL-28 melanoma it was 87.1%; in the test on SK-MEL-2 melanoma, 89.8%; in the test on EKVX NSCLC it was 83.5%. Besides, the growth is 63.2% in the test on SN12C renal; 69% with UO-31 renal; 37.5% with TK-10 renal; 29.2% in the test on ACHN renal; 71% with CAKI-1 renal; 90.7% in the test with A498 renal.
Consider `Cc1c(C)c([N+](=O)[O-])c(C)c([N+](=O)[O-])c1C`, for which the growth in the test with HCT-15 colon is 108%; with HT29 colon it was 93.5%; with SNB-75 CNS, 104%; with SNB-19 CNS, 97.1%; with U251 CNS it was 100%; in the test on PC-3 prostate it was 98.7%. The growth is 101% with SK-MEL-5 melanoma; 102% in the test with UACC-62 melanoma; 99.6% in the test with LOX IMVI melanoma; 104% in the test on SK-MEL-28 melanoma; 102% in the test on SK-MEL-2 melanoma; 103% in the test on EKVX NSCLC. Moreover, the growth is 102% with SN12C renal; 105% in the test with UO-31 renal; 102% in the test on TK-10 renal; 118% with ACHN renal; 99.3% in the test on CAKI-1 renal; 94.3% in the test on A498 renal.
For the compound `O=C(CNCCN1CCOCC1)N1c2cccc3cccc(c23)N(C(=O)CNCCN2CCOCC2)C1c1cn(-c2ccccc2)nc1-c1cccc([N+](=O)[O-])c1`, the growth was 43.6% with HCT-15 colon; 7.37% (active) in the test with HT29 colon; 57.9% with SNB-75 CNS; 77.1% in the test on SNB-19 CNS; 55.2% in the test on U251 CNS; 62.4% with PC-3 prostate. The growth in the test with SK-MEL-5 melanoma is 57.7%; with UACC-62 melanoma, 94.8%; in the test on LOX IMVI melanoma, 53.9%; in the test with SK-MEL-28 melanoma it was 64%; in the test with SK-MEL-2 melanoma, 96.5%; in the test with EKVX NSCLC, 84.6%. Moreover, the growth with SN12C renal is 79.4%; in the test with UO-31 renal, 65.1%; in the test with TK-10 renal it was 108%; with ACHN renal it was 88.7%; in the test on CAKI-1 renal it was 66%; with A498 renal it was 84.5%. Besides, the figures for the growth in the test on CCRF-CEM leukemia and in the test with MOLT-4 leukemia were 17.5% and 48.5%, respectively.
On to `CCCCN1C=CCN(CCCC)C1`, for which the growth was 90.2% with HCT-15 colon; 49.2% in the test on HT29 colon; 66.8% in the test with SNB-75 CNS; 31.1% in the test on SNB-19 CNS; 22.4% in the test on U251 CNS; 32.4% in the test on PC-3 prostate. Also, the growth in the test with SK-MEL-5 melanoma is -6.08% (active); in the test on UACC-62 melanoma it was 24.5%; in the test on LOX IMVI melanoma it was 68.8%; with SK-MEL-28 melanoma, 40%; in the test on SK-MEL-2 melanoma, 24.4%; with EKVX NSCLC, 47.5%. Moreover, the growth with SN12C renal was 34.8%; in the test on UO-31 renal, 74.6%; in the test with TK-10 renal, 56.8%; with ACHN renal it was 98.1%; in the test on CAKI-1 renal it was 86%; with A498 renal, 78.4%. In the test with CCRF-CEM leukemia, the growth was 87.2%.
As to `CC1(C)NCCC[C@]2(C)[C@H]3CC(=O)[C@H]4[C@@H]5C[C@](C)(CO)CC[C@]5(C)CC[C@@]4(C)[C@]3(C)CC[C@@H]12`, the growth with HCT-15 colon was 98.9%; with HT29 colon, 69.8%; in the test on SNB-75 CNS, 78.1%; in the test on SNB-19 CNS it was 99.4%; in the test on U251 CNS it was 91.4%; in the test on PC-3 prostate, 83.5%. Besides, the growth was 98.3% in the test with SK-MEL-5 melanoma; 98% in the test with UACC-62 melanoma; 97.1% in the test with LOX IMVI melanoma; 105% with SK-MEL-28 melanoma; 99.5% in the test on SK-MEL-2 melanoma; 96.9% with EKVX NSCLC. The growth in the test on SN12C renal is 101%; in the test on UO-31 renal, 95.5%; with TK-10 renal it was 100%; in the test with ACHN renal, 102%; with CAKI-1 renal it was 81.6%; in the test with A498 renal, 100%. Further, the growth was 93.1% with CCRF-CEM leukemia and 67% with MOLT-4 leukemia.
For `COc1cc(C2C3=C(COC3=O)N(CCO)c3cc4c(cc32)CCC4)cc(OC)c1OC` (stereo unspecified), the growth in the test with HCT-15 colon is 10.9%; in the test with HT29 colon, 2.19% (active); in the test with SNB-75 CNS it was 61.3%; in the test on SNB-19 CNS, -12.9% (active); with U251 CNS it was 7.16% (active); in the test with PC-3 prostate, 21.3%. In addition, the growth in the test on SK-MEL-5 melanoma was -60.3% (active); with UACC-62 melanoma, 31.2%; with LOX IMVI melanoma it was 21.6%; in the test with SK-MEL-28 melanoma it was 54.3%; in the test on SK-MEL-2 melanoma, 6.85% (active); in the test with EKVX NSCLC, 29.6%. The growth in the test on SN12C renal was 23.9%; in the test on UO-31 renal it was 31.9%; with TK-10 renal it was 55.3%; in the test with ACHN renal, 26.1%; in the test with CAKI-1 renal it was 28.7%; in the test on A498 renal, -20.4% (active).
